Experimental findings from publication PMC5540273 (PLoS ONE, 2017) are described below.

Holding throughout (details): concentration: 1 μM, replicates: in singlicate; n = 1
Test [1] relates to T1, SNARK.
T1 construct: gene NUAK2

The subject of test [2] is SNRK.
Test [3] has as its system SRC.
Test [4] concerns SRMS.
For test [5], the system named is SRPK1.
Test [6] deals with SRPK2.
Test [7] deals with SRPK3.
The subject of test [8] is STK16.
Test [9] concerns STK33.
For test [10], the system named is STK35.
For test [11], the system named is STK36.
In test [12] the test system is STK39.
The subject of test [13] is SYK.
Test [14] concerns SgK110.
Test [15] relates to T2, TAK1.
T2 construct: gene MAP3K7

For test [16], the system named is TAOK1.
Test [17] relates to TAOK2.
Test [18] concerns TAOK3.
For test [19], the system named is TBK1.
In test [20] the test system is TEC.
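Note: KINOMEscan kinase panel screen.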

As to `Cn1cc(-c2[nH]c3cc(NC(=O)[C@H](N)C4CCCCC4)cc4c3c2C=NNC4=O)cn1`, the “%Inh” value came to 97.9% in test [1]; 1% in test [2]; 98.3% in [3]; 75% in [4]; 99% in test [5]; 77% in [6]. The “%Inh” value in test [7] is given as 82%; in test [8], 66%; in test [9], 37%; in test [10], 53%; in [11] it was 0%; in test [12], 59%. The “%Inh” value in [13] is 55%; in test [14], 92.1%; in test [15] it was 52%; in test [16], 0%; in test [17] it was 0%; in test [18], 0%. The “%Inh” value in test [19] was determined as 82%; in test [20], 43%.
Take `Cc1ccc(F)c(C(=O)Nc2cccc(-c3nn4ccccc4c3-c3ccnc(Nc4cccc(F)c4)n3)c2)c1F` [GSK361061]: the “%Inh” value in [1] worked out at 11%; in test [2], 0%; in [3] it was 25%; in [4], 44%; in test [5], 15%; in test [6], 0%. The “%Inh” value in [7] stood at 25%; in test [8], 5%; in [9] it was 4%; in test [10], 33%; in test [11] it was 99.1%; in [12] it was 18%. Also, the “%Inh” value is recorded as 45% in test [13]; 0% in test [14]; 0% in test [15]; 33% in test [16]; 18% in test [17]; 41% in test [18]. Moreover, the “%Inh” value in test [19] came to 29%; in test [20], 75%.
Take `O=C(Nc1cccc(-c2nn3ccccc3c2-c2ccnc(Nc3cccc(F)c3)n2)c1)c1c(F)ccc(F)c1Cl` [GSK357952]: the “%Inh” value in test [1] came to 4%; in test [2], 17%; in [3], 45%; in test [4] it was 28%; in test [5], 45%; in test [6], 0%. Also, the “%Inh” value in test [7] was 0%; in test [8] it was 0%; in test [9] it was 10%; in test [10], 27%; in [11] it was 99.3%; in test [12] it was 35%. Also, the “%Inh” value is on record as 16% in test [13]; 0% in test [14]; 0% in test [15]; 33% in test [16]; 0% in [17]; 34% in [18]. In addition, the results for the “%Inh” value in test [19] and in test [20] were 3% and 60%, respectively.
Take `Cc1cccc(NC(=O)Nc2ccc(Oc3ncnc4ccn(C)c34)cc2)c1`: the “%Inh” value in test [1] was 0%; in test [2], 0%; in [3], 0%; in test [4] it was 0%; in test [5] it was 11%; in test [6] it was 0%. For the same molecule, the “%Inh” value in [7], in [8], in test [9], in test [10], in [11] and in [12] was 0% in each case. Further, the “%Inh” value in [13] came to 0%; in test [14] it was 0%; in [15], 0%; in test [16] it was 0%; in test [17], 20%; in test [18], 0%. The “%Inh” value was determined as 6% in [19] and 0% in test [20].
Regarding `CC(=O)N1CCN(c2ccc(Nc3nccc(-c4sc(C(C)C)nc4-c4cccc(NS(=O)(=O)c5cccc(Cl)c5)c4)n3)cn2)CC1` [GSK1660437], the “%Inh” value is reported as 17% in test [1]; 0% in test [2]; 85% in test [3]; 98.3% in [4]; 44% in test [5]; 0% in test [6]. The “%Inh” value is recorded as 44% in test [7]; 0% in [8]; 34% in [9]; 0% in test [10]; 99.8% in test [11]; 19% in test [12]. Besides, the “%Inh” value worked out at 61% in test [13]; 0% in test [14]; 41% in [15]; 0% in test [16]; 0% in test [17]; 3% in test [18]. Further, the “%Inh” value in test [19] stood at 2%; in test [20] it was 21%.
Take `Cc1occc1-c1ncc(OC[C@@H](N)Cc2c[nH]c3ccccc23)cc1-c1ccc2[nH]nc(C)c2c1.O=C(O)C(F)(F)F` [GSK682037]: the “%Inh” value in test [1] is on record as 60%; in test [2], 0%; in test [3], 65%; in [4], 0%; in [5], 54%; in test [6], 0%. For the same molecule, the “%Inh” value came out at 70% in [7]; 0% in [8]; 86% in test [9]; 69% in [10]; 0% in [11]; 15% in [12]. Besides, the “%Inh” value in [13] is 0%; in test [14] it was 0%; in test [15] it was 97.9%; in test [16] it was 97.7%; in [17], 36%; in test [18], 83%. Moreover, the “%Inh” value in test [19] and in test [20] was 0% each time.
Turning to `O=C(Nc1cccc(-c2nn3ccccc3c2-c2ccnc(Nc3cccc(C(F)(F)F)c3)n2)c1)c1c(F)cccc1F` [GSK292658], the “%Inh” value in test [1] amounted to 9%; in test [2], 15%; in test [3] it was 15%; in test [4], 22%; in test [5] it was 12%; in [6], 0%. Besides, the “%Inh” value was 17% in test [7]; 0% in [8]; 4% in test [9]; 20% in [10]; 97.8% in test [11]; 0% in test [12]. Also, the “%Inh” value in [13] came out at 37%; in test [14], 68%; in test [15], 0%; in test [16], 27%; in [17], 3%; in test [18], 30%. Besides, the results for the “%Inh” value in test [19] and in test [20] were 8% and 83%, respectively.
Regarding `COc1ccc(CNC(=O)NC2CCN(c3ccnc(Nc4ccc(F)cc4)n3)CC2)cc1` [GSK1379788], the “%Inh” value in test [1] is listed as 0%; in [2], 0%; in test [3], 0%; in test [4], 0%; in test [5], 0%; in [6] it was 11%. The “%Inh” value was 0% in test [7]; 9% in [8]; 0% in test [9]; 0% in test [10]; 0% in test [11]; 0% in [12]. Moreover, the “%Inh” value in test [13] is recorded as 21%; in test [14] it was 0%; in test [15], 0%; in test [16] it was 0%; in test [17], 0%; in [18], 0%. Further, the “%Inh” value stood at 2% in test [19] and 0% in [20].
